Experimental data taken from PubChem BioAssay AID504942 (Broad Institute, 2011).
Entries with a potency or affinity are not part of this list. The source made the active and inactive calls. The rule behind the calls is not given here.

assay: HeLa cell cytotoxicity, dose response, cytotoxicity control, 48 h, plate reader, cherry-picks (AID 504942); conditions: series mostly up to 38 µM

| Compound | outcome |
| --- | --- |
| Cc1cc(S(=O)(=O)NCC2CC2)c(Cl)cc1Cl | inactive |
| O=[N+]([O-])c1ccc(N2CCCCC2)cc1 | inactive |
| CCC(C)NS(=O)(=O)c1ccc(OC)c(Cl)c1Cl (stereo not given) | inactive |
| O=CN(c1ccccc1)c1ccc2ccccc2c1 | inactive |
| CCOC(=O)c1cnc(-c2ccccc2)nc1N | inactive |
